Results from PubChem BioAssay (EPA / NIEHS).
The source made the active and inactive calls. Rule for the calls: active = hit-call score of the fitted dose curve at least 0.9, where 1 is the maximum; inactive = score below 0.9.

Legend:
Settings in all cases: mRNA level, 48 h; actives raise or lower the signal
[1] = read-out: Glutamate-cysteine ligase catalytic (GCLC), GCLC (gene 2729); experiment: LTEA_HepaRG_GCLC: Life Technologies and Expression Analysis (LTEA) Assay for Glutamate-cysteine ligase catalytic (GCLC) using HepaRG (AID 2283498)
Procedure, shortened: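 Differentiated HepaRG cells exposed 48 h in serum-free induction medium, eight-point half-log series topping at 100 uM in 0.5% DMSO, duplicates. GCLC mRNA by qRT-PCR normalized to ACTB, GAPDH and POLR2A, fitted bidirectionally versus DMSO.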

[2] = read-out: growth arrest and DNA damage 45 (GADD45G), GADD45G (gene 10912); experiment: LTEA_HepaRG_GADD45G: Life Technologies and Expression Analysis (LTEA) Assay for growth arrest and DNA damage 45 (GADD45G) using HepaRG (AID 2283499)
Procedure, shortened: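 Gain or loss of GADD45G mRNA, quantified by TaqMan qRT-PCR against three housekeeping genes, is fitted in both directions relative to 0.5% DMSO. Human HepaRG cultures receive test chemical for 48 h at up to 100 uM.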

[3] = read-out: Glutamate-cysteine ligase regulatory (GCLM), GCLM (gene 2730); experiment: LTEA_HepaRG_GCLM: Life Technologies and Expression Analysis (LTEA) Assay for Glutamate-cysteine ligase regulatory (GCLM) using HepaRG (AID 2283500)
Procedure, shortened: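 Differentiated HepaRG cells exposed 48 h in serum-free induction medium to eight half-log concentrations up to 100 uM (0.5% DMSO). GCLM mRNA by TaqMan qRT-PCR, normalized to ACTB, GAPDH and POLR2A; bidirectional fit versus DMSO.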

[4] = read-out: Glutathione S-transferase M3 (GSTM3), GSTM3 (gene 2947); experiment: LTEA_HepaRG_GSTM3: Life Technologies and Expression Analysis (LTEA) Assay for Glutathione S-transferase M3 (GSTM3) using HepaRG (AID 2283501)
Description: LTEA_HepaRG is a cell based, multiplexed-readout assay that uses HepaRG, a human liver cell line, with measurements taken at 48 hours after chemical dosing on a 96-well plate.LTEA_HepaRG_GSTM3 is one of 102 assay component(s) measured in the LTEA HepaRG cell culture assay. It is a marker of Oxidative Stress.Data from the assay component LTEA_HepaRG_GSTM3 was analyzed into 1 endpoint. This assay endpoint, LTEA_HepaRG_GSTM3, was analyzed with bidirectional fitting relative to DMSO as the negative control and baseline of activity. Using a type of inducible reporter, measures of mRNA induction for gain or loss-of-signal activity can be used to understand regulation of transcription factor activity. To generalize the intended target to other relatable targets, this assay endpoint is annotated to the transferase intended target family, where the subfamily is alkyl and aryl transferase.
A total of 1060 chemcials from the ToxCast library were tested in eight-point concentration-response experiments. Cell culture and cytotoxicity assays were conducted at Thermo Fisher Scientific's Custom Services facility (Madison, WI). […] Fluidigm's 96.96 Dynamic ArrayTM (Fluidigm, Amsterdam, the Netherlands) technology was used for gene expression analyses by quantitative reverse transcription polymerase chain reaction (qRT-PCR, performed by Quintiles/Expression Analysis, Durham, NC)89. […]

[5] = read-out: Heat shock 70 kDa protein 1 (HSPA1A), gene 3303; experiment: LTEA_HepaRG_HSPA1A: Life Technologies and Expression Analysis (LTEA) Assay for Heat shock 70 kDa protein 1 (HSPA1A) using HepaRG (AID 2283502)
Procedure, shortened: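 Human HepaRG cells in serum-free induction medium were exposed in duplicate for 48 h to 8 half-log concentrations, highest 100 uM, in 0.5% DMSO. HSPA1A mRNA read by TaqMan qRT-PCR, normalized to ACTB, GAPDH, POLR2A, fitted bidirectionally against DMSO.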

[6] = read-out: Hypoxia-inducible factor 1-alpha (Homo sapiens) (UniProt Q16665); experiment: LTEA_HepaRG_HIF1A: Life Technologies and Expression Analysis (LTEA) Assay for Hypoxia-inducible factor 1 (HIF1A) Trancription factor using HepaRG (AID 2283503)
Procedure, shortened: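 Differentiated HepaRG cells in serum-free induction medium exposed 48 h, in duplicate, to 8-point half-log series from 100 uM in 0.5% DMSO. HIF1A mRNA measured by TaqMan qRT-PCR, normalized to ACTB/GAPDH/POLR2A, fitted bidirectionally versus DMSO.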

[7] = read-out: 3-Hydroxy-3-Methylglutaryl-CoA Synthase 2 (HMGCS2), HMGCS2 (gene 3158); experiment: LTEA_HepaRG_HMGCS2: Life Technologies and Expression Analysis (LTEA) Assay for 3-Hydroxy-3-Methylglutaryl-CoA Synthase 2 (HMGCS2) using HepaRG (AID 2283504)
Procedure, shortened: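 HepaRG, plated 48 h then switched to serum-free induction media; cmpd 8-pt, max 100 uM, 1/2-log, 0.5% DMSO, n=2, 48 h. HMGCS2 mRNA by Fluidigm TaqMan qRT-PCR, ACTB/GAPDH/POLR2A norm; bidirectional fit vs DMSO.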

[8] = read-out: HGF (gene 3082); experiment: LTEA_HepaRG_HGF: Life Technologies and Expression Analysis (LTEA) Assay for Hepatocyte Growth Facto (HGF) using HepaRG (AID 2283505)
Procedure, shortened: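 Read-out is HGF transcript level by qRT-PCR, normalized to three housekeeping genes, fitted bidirectionally against 0.5% DMSO vehicle. Human HepaRG cells received test chemicals for 48 h at up to 100 uM.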

[9] = read-out: Intercellular Adhesion Molecule 1 (ICAM1), ICAM1 (gene 3383); experiment: LTEA_HepaRG_ICAM1: Life Technologies and Expression Analysis (LTEA) Assay for Intercellular Adhesion Molecule 1 (ICAM1) using HepaRG (AID 2283507)
Procedure, shortened: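 Readout is qRT-PCR mRNA level, normalized to three housekeeping genes and fitted bidirectionally against 0.5% DMSO vehicle. Human HepaRG cultures received compound for 48 h, top concentration 100 uM with half-log dilutions.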

[10] = read-out: Insulin-like growth factor-binding protein 1 (IGFBP1), IGFBP1 (gene 3484); experiment: LTEA_HepaRG_IGFBP1: Life Technologies and Expression Analysis (LTEA) Assay for Insulin-like growth factor-binding protein 1 (IGFBP1) using HepaRG (AID 2283508)
Procedure, shortened: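 Thawed HepaRG cells are plated for 48 h, switched to serum-free induction medium, then dosed in duplicate for another 48 h (100 uM top, half-log steps). Lysates in RLT go to qRT-PCR, and gain or loss of signal is fitted relative to vehicle.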

Measured: outcome

Chain of Hypoxia-inducible factor 1-alpha (Homo sapiens) (Q16665 whole entry, looked up): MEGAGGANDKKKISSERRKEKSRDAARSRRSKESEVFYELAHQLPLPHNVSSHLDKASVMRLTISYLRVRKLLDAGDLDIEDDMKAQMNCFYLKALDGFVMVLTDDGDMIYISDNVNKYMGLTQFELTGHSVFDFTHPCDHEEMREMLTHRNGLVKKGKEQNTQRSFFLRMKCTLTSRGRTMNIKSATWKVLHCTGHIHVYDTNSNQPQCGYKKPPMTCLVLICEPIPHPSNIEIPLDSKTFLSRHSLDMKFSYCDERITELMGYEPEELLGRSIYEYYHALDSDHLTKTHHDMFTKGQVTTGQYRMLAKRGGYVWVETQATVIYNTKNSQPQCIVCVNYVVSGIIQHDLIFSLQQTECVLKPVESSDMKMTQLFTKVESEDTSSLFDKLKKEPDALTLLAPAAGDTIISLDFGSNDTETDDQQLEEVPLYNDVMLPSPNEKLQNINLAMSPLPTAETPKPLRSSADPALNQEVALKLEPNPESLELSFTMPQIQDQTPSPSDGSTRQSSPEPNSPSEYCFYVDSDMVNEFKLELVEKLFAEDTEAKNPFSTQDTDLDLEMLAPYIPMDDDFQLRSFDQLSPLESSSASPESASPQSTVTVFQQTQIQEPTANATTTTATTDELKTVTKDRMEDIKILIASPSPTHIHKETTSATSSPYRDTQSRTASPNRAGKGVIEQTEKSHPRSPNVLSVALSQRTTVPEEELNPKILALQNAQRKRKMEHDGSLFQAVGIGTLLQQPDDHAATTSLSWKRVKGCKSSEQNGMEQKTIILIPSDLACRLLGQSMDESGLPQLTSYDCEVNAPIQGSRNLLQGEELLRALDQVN

CS(=O)(=O)OCCCCOS(C)(=O)=O
inactive: all assays above
